Most compounds without a hit are left out; they make up all but 10% or so of the library.
HP1b chromo inh: HP1-beta chromodomain-methylated histone interaction inhibition; Potency, µM (highest dose often 114 µM), usual class: inhibitors; 390,000 compounds, 0.56% hits; AlphaScreen HP1-beta / biotin-H3K9me3 peptide binding; P83916; AID 540317; note: nearly all actives have a fitted effect of over 70% in size
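AlphaScreen: HP1-beta (50 nM) preformed 30 min with biotin-H3(1-18)K9me3 peptide (50 nM) in PBS pH 7.4, 0.01% Tween-20. Compound added for 30 min at RT, then streptavidin donor/nickel chelate acceptor beads (10 ug/mL) for 30 min.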
CtBP-E1A inh: inhibitors of CtBP/E1A interaction | AlphaScreen GST-E1A/His-CtBP binding, 1536-well; hits give low values | activity change, % (test concentration not listed) | 340,000 compounds, 0.49% hits | AID 651724; in the data active = activity change below about -65%; inconclusive = mostly about -30% to -63%
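Steps: dispense buffer (Tris pH 8.0, NaCl 300 mM, TCEP 1 mM, BSA, Tween 20); add 5X protein mix (GST-E1A, His-CtBP, 125 nM each); pin 23 nL compound; 2 h at 37 °C, dark; add 5X beads (50 ug/mL); 1 h; read.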
JMJD2A Tudor: JMJD2A Tudor domain (human) inhibition | AlphaScreen JMJD2A-Tudor / H3K4me3 peptide binding | Potency, µM (doses to about 114 µM), usual class: inhibitors | 390,000 compounds, 4.4% hits; note: nearly all actives have a fitted effect of over 50% in size
Six1-Eya2 inh: inhibitors of human Six1/Eya2 interaction | AlphaScreen GST-Six1/His-Eya2 binding, biochemical; hits give low values | activity change, % (no concentration beside the values) | 360,000 compounds, 0.56% hits | AID 651725; in the data active = activity change below about -65%; inconclusive = mostly about -30% to -63%
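GST-Six1 + His-Eya2 (5X stock: 250/500 nM); Tris pH 8.0, 300 mM NaCl, 0.05% BSA, 0.02% Tween 20; GSH donor/Ni acceptor beads; 1 h 37 °C dark; AlphaScreen readout.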
BAZ2B inh: blocks human BAZ2B. Q9UIF8. AlphaScreen BAZ2B-H3K14Ac peptide displacement. 360,000 compounds, 4.4% hits. Potency, µM (series often up to 114 µM), hits mostly inhibitors; note: nearly all actives have a fitted effect of over 60% in size
Target sequence (Q9UIF8 whole entry, looked up): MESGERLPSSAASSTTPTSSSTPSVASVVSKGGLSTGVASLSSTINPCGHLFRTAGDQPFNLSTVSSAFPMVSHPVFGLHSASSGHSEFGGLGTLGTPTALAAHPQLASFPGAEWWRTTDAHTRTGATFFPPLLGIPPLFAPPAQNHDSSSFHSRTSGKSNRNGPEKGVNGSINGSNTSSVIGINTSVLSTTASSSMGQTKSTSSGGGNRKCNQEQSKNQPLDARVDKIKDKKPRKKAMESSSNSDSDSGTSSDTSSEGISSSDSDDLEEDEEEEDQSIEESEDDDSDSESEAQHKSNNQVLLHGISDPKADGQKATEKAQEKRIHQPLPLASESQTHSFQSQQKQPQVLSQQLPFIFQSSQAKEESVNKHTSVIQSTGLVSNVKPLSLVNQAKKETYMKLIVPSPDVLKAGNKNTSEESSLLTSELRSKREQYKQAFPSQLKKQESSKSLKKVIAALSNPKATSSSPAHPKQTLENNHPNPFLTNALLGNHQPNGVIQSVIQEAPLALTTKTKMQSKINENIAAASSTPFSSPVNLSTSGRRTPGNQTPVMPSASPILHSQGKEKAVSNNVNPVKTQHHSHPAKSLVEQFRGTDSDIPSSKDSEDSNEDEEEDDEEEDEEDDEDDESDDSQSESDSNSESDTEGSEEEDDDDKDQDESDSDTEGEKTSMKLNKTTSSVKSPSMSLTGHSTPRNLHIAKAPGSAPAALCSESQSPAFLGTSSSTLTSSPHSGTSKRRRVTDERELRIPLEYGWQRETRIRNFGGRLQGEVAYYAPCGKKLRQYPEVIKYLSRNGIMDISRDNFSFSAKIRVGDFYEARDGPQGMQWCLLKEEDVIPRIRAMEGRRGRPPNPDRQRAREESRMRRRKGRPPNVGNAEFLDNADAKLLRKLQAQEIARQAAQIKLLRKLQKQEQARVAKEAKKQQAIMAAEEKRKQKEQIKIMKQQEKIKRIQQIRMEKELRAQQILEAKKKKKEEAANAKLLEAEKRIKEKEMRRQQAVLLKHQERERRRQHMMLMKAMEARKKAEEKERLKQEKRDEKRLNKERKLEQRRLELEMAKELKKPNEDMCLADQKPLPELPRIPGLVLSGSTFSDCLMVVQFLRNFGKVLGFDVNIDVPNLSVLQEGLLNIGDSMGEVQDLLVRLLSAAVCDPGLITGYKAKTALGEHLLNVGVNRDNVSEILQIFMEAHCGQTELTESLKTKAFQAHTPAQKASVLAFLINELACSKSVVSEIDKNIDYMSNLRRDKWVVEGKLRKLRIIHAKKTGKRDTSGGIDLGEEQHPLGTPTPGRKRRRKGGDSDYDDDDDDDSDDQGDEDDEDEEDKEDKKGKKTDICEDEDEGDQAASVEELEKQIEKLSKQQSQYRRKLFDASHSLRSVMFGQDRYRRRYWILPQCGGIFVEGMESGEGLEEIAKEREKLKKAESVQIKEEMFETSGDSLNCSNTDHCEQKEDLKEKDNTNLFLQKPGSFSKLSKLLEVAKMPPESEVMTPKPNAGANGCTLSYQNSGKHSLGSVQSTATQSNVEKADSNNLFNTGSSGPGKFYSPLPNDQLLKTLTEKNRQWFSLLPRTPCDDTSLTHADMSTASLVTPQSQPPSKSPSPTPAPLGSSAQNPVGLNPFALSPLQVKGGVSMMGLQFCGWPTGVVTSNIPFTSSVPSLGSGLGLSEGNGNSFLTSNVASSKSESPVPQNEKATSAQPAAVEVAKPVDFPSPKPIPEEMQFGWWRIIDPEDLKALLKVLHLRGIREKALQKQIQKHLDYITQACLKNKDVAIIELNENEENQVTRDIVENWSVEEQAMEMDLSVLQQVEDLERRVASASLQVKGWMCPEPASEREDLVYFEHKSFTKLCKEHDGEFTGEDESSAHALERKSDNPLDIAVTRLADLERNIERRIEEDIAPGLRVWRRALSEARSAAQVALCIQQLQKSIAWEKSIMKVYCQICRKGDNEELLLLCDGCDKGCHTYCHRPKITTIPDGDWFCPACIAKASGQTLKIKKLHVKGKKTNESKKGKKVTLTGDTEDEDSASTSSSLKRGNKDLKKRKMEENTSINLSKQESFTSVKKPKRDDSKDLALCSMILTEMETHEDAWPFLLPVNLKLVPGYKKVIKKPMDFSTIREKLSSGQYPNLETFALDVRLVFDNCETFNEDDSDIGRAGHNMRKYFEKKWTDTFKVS
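BAZ2B 50 nM plus b-H3(5-23)K14Ac 50 nM, PBS pH 7.4/0.01% Tween-20, 30 min RT; compound added (max 110 uM), 30 min RT; streptavidin donor/Ni-chelate acceptor beads 10 ug/mL final, 20 min dark; AlphaScreen read.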
G9a inh: blocks human histone lysine methyltransferase G9a. Q96KQ7. G9a H3K9 monomethylation, AlphaScreen, 2 h. Potency, µM (highest dose often 102 µM), actives largely listed as inhibitors. 350,000 compounds, 8.8% hits. AID 504332; note: nearly all actives have a fitted effect of over 75% in size
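Compounds were preincubated with 20 nM G9a for 15 min, after which biotinylated H3K9 peptide (500 nM) and SAM (20 uM) started a 2 h room-temperature reaction. Monomethylated product was quantified by antibody-based AlphaScreen chemiluminescence.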
Numbers stand for hits; ! = a repeat was not active; [ ] = another dose, or the depositor's remark. Unless noted, calls come from the whole dose curve; as a rule, active = well fitted inhibition curve with a large enough effect; inconclusive = small, poorly fitted or top-dose-only effect; inactive = no such curve, though single readings can be large or run the other way.

What do the screens show for `COc1ccc2ccc(O)c(CN3CCN(S(=O)(=O)c4cc([N+](=O)[O-])ccc4C)CC3)c2c1`?
HP1b chromo inh: inactive; CtBP-E1A inh: inactive; JMJD2A Tudor: inactive; Six1-Eya2 inh: inactive; BAZ2B inh: inactive; G9a inh: 1.26µM

How did CCOC(=O)C1(C)CCCN(C(=O)c2ccccc2F)C1 (stereo not given) do in these assays?
CtBP-E1A inh: inactive; Six1-Eya2 inh: inactive

Results for C/C(=N\Nc1ccccc1C)c1cccnc1 ?
HP1b chromo inh: inactive; CtBP-E1A inh: inactive; JMJD2A Tudor: 50.1µM; Six1-Eya2 inh: inactive; BAZ2B inh: inconclusive; G9a inh: 1.41µM

Results for CCOc1ccc(N(C)C(=O)CCc2nnc3ccc(N4CCC5(CC4)OCCO5)nn23)cc1 ?
HP1b chromo inh: inactive; CtBP-E1A inh: inactive; JMJD2A Tudor: inactive; Six1-Eya2 inh: inactive; BAZ2B inh: inactive; G9a inh: inactive

What do the screens show for `CCOC(=O)c1c(NC(=O)c2cc3nc(-c4ccc(Br)cc4)cc(C(F)(F)F)n3n2)sc(C(C)=O)c1C`?
HP1b chromo inh: inactive; JMJD2A Tudor: inactive; BAZ2B inh: inactive; G9a inh: inconclusive

What do the screens show for `CNC(C)C#Cc1ccc2oc3cccc(OC)c3c(=O)c2c1` (stereo not given)?
HP1b chromo inh: inactive; JMJD2A Tudor: inactive; Six1-Eya2 inh: inactive; BAZ2B inh: inactive; G9a inh: 45µM

Results for COc1cccc(N=Nc2ccc3cccnc3c2O)c1 ?
HP1b chromo inh: inconclusive; JMJD2A Tudor: 14µM; Six1-Eya2 inh: -91; BAZ2B inh: 13µM; G9a inh: 7.1µM

What do the screens show for `CC(C)c1ccc(N=C2NN=C(c3cccs3)CS2)cc1`?
HP1b chromo inh: inactive; CtBP-E1A inh: inactive; JMJD2A Tudor: inactive; Six1-Eya2 inh: inactive; BAZ2B inh: inconclusive; G9a inh: inactive

Results for O=C(O)c1ccc(/C=N/n2cc(-c3ccccc3)[nH]c2=S)cc1 ?
HP1b chromo inh: inactive; JMJD2A Tudor: 2.82µM; Six1-Eya2 inh: inactive; BAZ2B inh: inactive

How did COCC(C)NC(=O)C(C)N1c2cccc3cccc(c23)S1(=O)=O (stereo not given) do in these assays?
HP1b chromo inh: inactive; CtBP-E1A inh: inactive; JMJD2A Tudor: inactive; Six1-Eya2 inh: inactive; BAZ2B inh: inactive

What do the screens show for `Cc1cc(-c2n[nH]c(=S)n2Cc2ccco2)n(C)n1`?
HP1b chromo inh: inactive; CtBP-E1A inh: inactive; JMJD2A Tudor: 20µM; Six1-Eya2 inh: inactive; BAZ2B inh: inactive; G9a inh: 8.91µM

How did Cc1c(-n2cc(C(=O)c3cc(F)ccc3O)cc(C#N)c2=O)c(=O)n(-c2ccccc2)n1C do in these assays?
HP1b chromo inh: inactive; CtBP-E1A inh: inactive; JMJD2A Tudor: inactive; Six1-Eya2 inh: inactive; BAZ2B inh: inconclusive; G9a inh: inactive

How did CC1=C(/C=C/C(C)=C/C=C/C(C)=C/C(=O)Nc2ccc(O)cc2)C(C)(C)CCC1 do in these assays?
HP1b chromo inh: inconclusive; CtBP-E1A inh: inactive; JMJD2A Tudor: 50µM; Six1-Eya2 inh: inactive; BAZ2B inh: inactive; G9a inh: 13µM!

How did CCCCNc1oc(-c2ccc(COc3ccccc3C)o2)nc1C#N do in these assays?
HP1b chromo inh: inactive; JMJD2A Tudor: inactive; BAZ2B inh: inactive; G9a inh: inconclusive

Results for COC(=O)C1(C(=O)OC)c2cc3c(cc2CN(S(=O)(=O)c2ccc(C)cc2)C1CC(C)=O)OCO3 (stereo not given) ?
CtBP-E1A inh: inactive; Six1-Eya2 inh: inactive

How did Nc1[nH]n2c(=O)cc(-c3ccccc3)nc2c1N=Nc1ccc2c(c1)OCO2 do in these assays?
BAZ2B inh: inactive; G9a inh: inconclusive

How did Cc1ccc2c(c1)C(c1ccc(F)cc1)N(C(=O)c1ccc(OC(C)C)cc1)CC(=O)N2 (stereo not given) do in these assays?
HP1b chromo inh: inactive; JMJD2A Tudor: inactive; BAZ2B inh: inactive; G9a inh: inactive

What do the screens show for `Cc1ccc(C(=O)Nc2ccc(N3CCCC3)cc2)c(C)c1`?
HP1b chromo inh: inconclusive; CtBP-E1A inh: inactive; JMJD2A Tudor: 50µM; Six1-Eya2 inh: inactive; BAZ2B inh: inconclusive

What do the screens show for `CN(C)C(CNC(C(=O)Nc1ccc([N+](=O)[O-])cc1Br)c1ccccc1)c1ccccc1` (stereo not given)?
HP1b chromo inh: inconclusive; CtBP-E1A inh: inactive; JMJD2A Tudor: 35.5µM; Six1-Eya2 inh: inconclusive; G9a inh: inconclusive

How did O=C1CCCN1CN1CCCCC1 do in these assays?
HP1b chromo inh: inconclusive; CtBP-E1A inh: inactive; JMJD2A Tudor: inconclusive; Six1-Eya2 inh: inactive; BAZ2B inh: 79µM; G9a inh: inactive

How did CCOC(=O)N1CCN(C2=C(NS(=O)(=O)c3ccc(C)cc3)C(=O)c3ccccc3C2=O)CC1 do in these assays?
HP1b chromo inh: 20µM; JMJD2A Tudor: 22µM; Six1-Eya2 inh: inconclusive; BAZ2B inh: 8.9µM; G9a inh: 22µM

Results for COCCCn1c(-c2ccco2)nc2ccccc2c1=O ?
HP1b chromo inh: inactive; CtBP-E1A inh: inactive; JMJD2A Tudor: inactive; Six1-Eya2 inh: inactive; BAZ2B inh: inactive; G9a inh: inactive

What do the screens show for `COc1ccc(CNC(=O)[C@H](C)[C@@H]2C[C@@]2(C)[C@@H](NC(=O)OCc2ccccc2)c2ccccc2)cc1OC`?
HP1b chromo inh: inactive; CtBP-E1A inh: inactive; JMJD2A Tudor: inactive; Six1-Eya2 inh: inconclusive; BAZ2B inh: inactive; G9a inh: 50µM

What do the screens show for `COc1ccc(NS(=O)(=O)c2cc3c(cc2C)N(C)CCO3)cc1`?
HP1b chromo inh: inactive; CtBP-E1A inh: inactive; JMJD2A Tudor: inconclusive; Six1-Eya2 inh: inactive; BAZ2B inh: 50.1µM; G9a inh: inactive

What do the screens show for `Cc1ccc(S(=O)(=O)N2CCC(C(=O)C3C(=O)CC(C)(C)CC3=O)CC2)cc1`?
HP1b chromo inh: inactive; CtBP-E1A inh: inactive; JMJD2A Tudor: inactive; Six1-Eya2 inh: inactive; BAZ2B inh: inactive; G9a inh: inactive

How did CN(Cc1ccccc1)C(=O)c1ccc(CSc2nc3cccnc3n2Cc2ccccc2F)cc1 do in these assays?
HP1b chromo inh: inconclusive; JMJD2A Tudor: 5µM; BAZ2B inh: 25µM; G9a inh: 4.5µM

Results for CC(=O)Nc1ccc(S(=O)(=O)NNC(=O)COc2ccc(C)cc2)cc1 ?
HP1b chromo inh: inactive; CtBP-E1A inh: inactive; JMJD2A Tudor: inactive; Six1-Eya2 inh: inactive; BAZ2B inh: inactive; G9a inh: inactive

What do the screens show for `Fc1ccccc1C(c1nnnn1Cc1ccc2c(c1)OCO2)N1CCN(Cc2ccco2)CC1` (stereo not given)?
HP1b chromo inh: inactive; CtBP-E1A inh: inactive; JMJD2A Tudor: inactive; Six1-Eya2 inh: inactive; BAZ2B inh: inactive; G9a inh: 50.1µM

How did CN1CCc2c(sc(NC(=O)c3cc4cc([N+](=O)[O-])ccc4s3)c2C(N)=O)C1 do in these assays?
BAZ2B inh: inconclusive; G9a inh: 25µM
